Values joined by “and” are separate entries in the source; they are usually repeats but may differ in a detail not shown here. Identical values can stand only once. Results filed as inconclusive are left out. A call without a number means that no potency is given here. A structure can be active in one record and inactive in another. Active and inactive are the calls of the source. Unless noted, calls come from the whole dose curve; as a rule, active = well fitted curve in the direction sought with a large enough effect; inconclusive = small, poorly fitted or top-dose-only effect, or another doubt; inactive = no such curve, though single readings can be large; an effect the other way counts as inactive or inconclusive.
Legend:
[1] = Identifying Small Molecule Inhibitors of Pancreatic Cancer Stem Cells (SN12C, Adherent) (AID 1259358);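 note: cell survival measured after 48 h of compound exposure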; note: potency is the fitted concentration of half-maximal effect
Outline: (§1)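 Cytotoxicity read by CellTiter-Glo luminescence after 48 h compound exposure at 37C; percent activity scaled between DMSO-treated cells and cell-free wells. Spheroid formats used cells pre-formed 14 days in stem cell media on hydrogel.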

[2] = Identifying Small Molecule Inhibitors of Pancreatic Cancer Stem Cells (Panc1, Adherent) (AID 1259362); settings: Potency: viability; note: potency is the fitted concentration of half-maximal effect
Outline: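 After a 4 h attachment period, compounds were pinned into wells and cultures held 48 h under standard incubator conditions. Viability was then measured as CellTiter-Glo luminescence following 10 min at room temperature.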

[3] = P-glycoprotein substrates identified in KB-8-5-11 adenocarcinoma cell line, qHTS therapeutic library screen (AID 1346987); note: nearly all actives have a fitted effect of over 65% in size; note: potency is the fitted concentration of half-maximal effect; for activity change, negative = cytotoxicity: series mostly up to about 44 µM
Outline: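 Steps: plate 500 KB-8-5-11 cells/well in DMEM + 10% FCS (colchicine removed); pin compounds in dose-response; incubate 72 h, 37 degree C, 5% CO2; add CellTiter-Glo, 5 min; read luminescence.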

[4] = Identifying Small Molecule Inhibitors of Pancreatic Cancer Stem Cells (SN12C, Spheroid) (AID 1259360); settings: Potency: SN12C spheroid viability; note: potency is the fitted concentration of half-maximal effect
Outline: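 Pre-formed 14-day tumor spheroids or adherent cells dosed and incubated 48 h, 37C, 5% CO2. Viability assessed by CellTiter-Glo.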

[5] = P-glycoprotein substrates identified in KB-3-1 adenocarcinoma cell line, qHTS therapeutic library screen (AID 1346986); note: nearly all actives have a fitted effect of over 60% in size;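 note: potency is the fitted concentration of half-maximal effect; potency is for cytotoxicity meaning loss of cell viability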
Outline: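 Cells seeded 500/well in DMEM/10% FCS; compounds pinned in dose-response; 72 h incubation; CellTiter-Glo added, 5 min, luminescence. KB-8-5-11 run ±tariquidar to test reversal of P-gp resistance.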

[6] = Identifying Small Molecule Inhibitors of Pancreatic Cancer Stem Cells (A278, Adherent) (AID 1259361); note: nearly all actives have a fitted effect of over 35% in size
Outline: as §1

[7] = Natriuretic polypeptide receptor (hNpr1) antagonism - Pilot counterscreen GloSensor control cell line (AID 1347045; calls by dose curve; note: series mostly up to about 38 µM)
Outline: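 Luminescence was read before and 20 min after adding 50 uM SNP, which stimulates soluble guanylyl cyclase. The HEK293 cells expressing the GloSensor cGMP sensor had been preloaded with 2% reagent for 2 h and treated with compound.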

## CCOc1ccn(-c2ccc(F)cc2)c(=O)c1C(=O)Nc1ccc(Oc2ccnc(N)c2Cl)c(F)c1
[1]
  Potency: 18.7 µM (active)
[2]
  Potency: 6.62 µM (active)
[3]
  Potency: 14.8 µM (active)

## Cc1c(CN2CCN(C(=O)C(C)C)CC2)sc2c(N3CCOCC3)nc(-c3cnc(N)nc3)nc12
[1]
  Potency: 0.0935 µM (active)
[4]
  Potency: 0.166 µM (active)
[3]
  Potency: 0.0833 µM (active)

## COc1cc2nccc(Oc3ccc(NC(=O)NC4CC4)c(Cl)c3)c2cc1C(N)=O
[1]
  Potency: 18.7 µM (active)
[4]
  Potency: inactive
[5]
  Potency: inactive
[3]
  Potency: inactive

## O=C(O)CCc1ccc(NCc2cccc(Oc3ccccc3)c2)cc1
[1]
  Potency: inactive
[4]
  Potency: inactive
[6]
  IC50 (viability decrease): inactive
[3]
  Potency: inactive

## CCC(C)N(C)C(=O)c1cc2ccccc2c(-c2ccccc2Cl)n1 (stereo not given)
[1]
  Potency: inactive
[6]
  IC50 (viability decrease): inactive
[7]
  outcome: inactive

## CCCn1c(=O)c2[nH]c(C34CC5CC3C[C@@H](C5)C4)nc2n(CCC)c1=O
[1]
  Potency: inactive
[3]
  Potency: inactive

## Cc1ccnc(NS(=O)(=O)c2ccc(NC(=O)Nc3ccc(S(=O)(=O)Nc4nccc(C)n4)cc3)cc2)n1
[5]
  Potency: inactive
[3]
  Potency: 14.8 µM (active) and inactive

## CNC(=O)c1ccc(C)c(-n2c(C)cc(OCc3ccc(F)cc3F)c(Br)c2=O)c1
[3]
  Potency: inactive

## CCOc1cc(N2CCC(O)CC2)ccc1Nc1ncc2c(n1)N(C)c1ccccc1C(=O)N2C
[5]
  Potency: 8.2 µM (active)
[3]
  Potency: 18.4 µM (active)

## OCCC#Cc1nc(-c2ccc(F)cc2)c(-c2ccncc2)n1CCCc1ccccc1
[4]
  Potency: 20.9 µM (active)

## COc1ccc(CC2=NN3C([C@@H](CCc4ccccc4)[C@@H](C)O)=NC(C)C3C(=O)N2)cc1OC (stereo not given in full)
[4]
  Potency: inactive
[6]
  IC50 (viability decrease): 23.5 µM (active)
[3]
  Potency: inactive

## CNCc1ccc(-c2[nH]c3cc(F)cc4c3c2CCNC4=O)cc1
[6]
  IC50 (viability decrease): 20.9 µM (active)
[3]
  Potency: inactive

## CCn1c(-c2nonc2N)nc2cnc(Oc3cccc(NC(=O)c4ccc(OCCN5CCOCC5)cc4)c3)cc21
[1]
  Potency: inactive
[5]
  Potency: 3.66 µM (active)
[3]
  Potency: 1.64 µM (active)

## CCOC(=O)N[C@@H]1CC[C@@H]2[C@@H](C1)C[C@H]1C(=O)O[C@H](C)[C@H]1[C@@H]2C=Cc1ccc(-c2cccc(F)c2)cn1
[4]
  Potency: 14.8 µM (active)

## COc1ccc(C2=N[C@H](c3ccc(Cl)cc3)[C@H](c3ccc(Cl)cc3)N2C(=O)N2CCNC(=O)C2)c(OC(C)C)c1
[4]
  Potency: inactive
[6]
  IC50 (viability decrease): 18.7 µM (active)
[2]
  Potency: inactive

## CC(=O)NC(C)c1ccc(Oc2ccc(OC(C)C)cc2)cc1 (stereo not given)
[1]
  Potency: inactive
[3]
  Potency: inactive

## CC1(C)CNc2cc(NC(=O)c3cccnc3NCc3ccncc3)ccc21
[1]
  Potency: inactive
[3]
  Potency: inactive

## N#CC[C@H](C1CCCC1)n1cc(-c2ncnc3[nH]ccc23)cn1
[4]
  Potency: inactive
[3]
  Potency: 26.4 µM (active)

## COc1ccc([C@@H]2CC(=O)c3c(O)cc(O[C@@H]4O[C@H](CO[C@@H]5O[C@@H](C)[C@H](O)[C@@H](O)[C@@H]5O)[C@@H](O)[C@H](O)[C@@H]4O)cc3O2)cc1O
[5]
  Potency: inactive
[3]
  Potency: inactive

## Cn1cnc2c(F)c(Nc3ccc(Br)cc3Cl)c(C(=O)NOCCO)cc21
[1]
  Potency: 1.18 µM (active)
[3]
  Potency: inactive

## OCCn1cc(-c2cnc3nnn(Cc4ccc5ncccc5c4)c3n2)cn1
[1]
  Potency: inactive
[3]
  Potency: inactive

## CC(C)(N)C(=O)N[C@H](COCc1ccccc1)C(=O)N1CCC2(CC1)CN(S(C)(=O)=O)c1ccccc12
[3]
  Potency: inactive

## O=C(Nc1nc2ccccc2n1CCN1CCOCC1)c1cccc([N+](=O)[O-])c1
[1]
  Potency: inactive
[5]
  Potency: inactive
[3]
  Potency: inactive
[7]
  outcome: inactive

## COc1cc(Oc2ccnc3cc(OC)c(OC)cc23)ccc1NC(=O)NC(C)c1nccs1 (stereo not given)
[3]
  Potency: inactive

## NC(=O)c1ccc(-c2nc(-c3ccc4c(c3)OCCO4)c(-c3ccccn3)[nH]2)cc1
[1]
  Potency: inactive
[3]
  Potency: inactive

## COCC(=O)NCC=Cc1ccc2ncnc(Nc3ccc(Oc4ccc(C)nc4)c(C)c3)c2c1
[6]
  IC50 (viability decrease): 20.9 µM (active)

## Cc1ccc(NC(=O)c2cccc(C(C)(C)C#N)c2)cc1Nc1ccc2ncn(C)c(=O)c2c1
[1]
  Potency: 7.43 µM (active)
[3]
  Potency: 16.6 µM (active)

## CNC(=O)c1ccccc1Sc1ccc2c(/C=C/c3ccccn3)n[nH]c2c1
[3]
  Potency: 18.4 µM (active) and 7.31 µM (active)

## CCCS(=O)(=O)Nc1ccc(F)c(C(=O)c2c[nH]c3ncc(-c4ccc(Cl)cc4)cc23)c1F
[1]
  Potency: inactive
[3]
  Potency: inactive

## C[C@@H]1CN(Cc2ccc(F)cc2)[C@@H](C)CN1C(=O)c1cc2c(C(=O)C(=O)N(C)C)cn(C)c2cc1Cl
[4]
  Potency: 16.6 µM (active)
[6]
  IC50 (viability decrease): 20.9 µM (active)
[3]
  Potency: inactive

## CCc1cncnc1N1CCN(Cc2nc3ccc(C(F)(F)F)cc3[nH]2)CC1
[4]
  Potency: 14.8 µM (active)

## CO[C@@H]1[C@H](N(C)C(=O)c2ccccc2)C[C@H]2O[C@]1(C)n1c3ccccc3c3c4c(c5c6ccccc6n2c5c31)C(=O)NC4
[5]
  Potency: 1.3 µM (active)
[3]
  Potency: 1.48 µM (active) and 1.3 µM (active)

## COc1ccccc1-c1cccc(-c2c(O)c3cc(C#N)c(Cl)cc3[nH]c2=O)c1
[1]
  Potency: inactive
[3]
  Potency: inactive

## CC(C=CC1=C(C)CCCC1(C)C)=CC=CC(C)=CC(=O)O
[5]
  Potency: inactive
[3]
  Potency: inactive

## Cc1cc(-c2nnc3n2CCCCC3)c(C)n1-c1ccc(F)cc1
[4]
  Potency: inactive

## CCOc1cc(C=C2C(=O)N(c3ccccc3)N=C2C)cc(Cl)c1OCC(=O)OC
[1]
  Potency: inactive
[3]
  Potency: inactive

## C/C(=C\C(=O)Nc1ccccc1C(=O)O)c1ccc2ccccc2c1
[4]
  Potency: inactive
[3]
  Potency: inactive

## COc1ccc(CCN2CCN(CCCc3ccccc3)CC2)cc1OC
[2]
  Potency: inactive
[3]
  Potency: inactive

## Cc1ccc(-n2nc(C(C)(C)C)cc2NC(=O)Nc2ccc(OCCN3CCOCC3)c3ccccc23)cc1
[6]
  IC50 (viability decrease): 18.7 µM (active)
[5]
  Potency: inactive

## O=C(c1cc(Cc2n[nH]c(=O)c3ccccc23)ccc1F)N1CCN(C(=O)C2CC2)CC1
[3]
  Potency: inactive

## CN(C(=O)c1ccc(F)cc1C(F)(F)F)C1CCN(c2nnc(-c3ccnn3C)c3ccccc23)CC1
[1]
  Potency: inactive
[3]
  Potency: inactive

## CC[C@H](Nc1ncnc2nc[nH]c12)c1nc2cccc(F)c2c(=O)n1-c1ccccc1
[6]
  IC50 (viability decrease): 20.9 µM (active)
[5]
  outcome: inactive [at 9.29 µM]
[3]
  activity change, negative = cytotoxicity: 3.11% [at 9.29 µM] (inactive)

## COc1cc(Nc2ncc3c(n2)-c2ccc(Cl)cc2C(c2c(F)cccc2OC)=NC3)ccc1C(=O)O
[5]
  Potency: 0.103 µM (active)
[3]
  Potency: 0.0833 µM (active)

Source: PubChem BioAssay (NCATS)
